# ADAM10 inh = inhibitors of human ADAM10. recombinant ADAM10, EDANS/DABCYL FRET peptide cleavage, 3 h. inhibition, % at 7 µM. 370,000 tested, 0.62% active;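 active = inhibition above a per-campaign cutoff equal to the mean of compounds falling between control-based bounds plus 3 SD, cut at about 20% in these data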;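 note: 0% = DMSO wells while the 100% control is not disclosed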
# Target sequence (O14672 214-748 limits assumed): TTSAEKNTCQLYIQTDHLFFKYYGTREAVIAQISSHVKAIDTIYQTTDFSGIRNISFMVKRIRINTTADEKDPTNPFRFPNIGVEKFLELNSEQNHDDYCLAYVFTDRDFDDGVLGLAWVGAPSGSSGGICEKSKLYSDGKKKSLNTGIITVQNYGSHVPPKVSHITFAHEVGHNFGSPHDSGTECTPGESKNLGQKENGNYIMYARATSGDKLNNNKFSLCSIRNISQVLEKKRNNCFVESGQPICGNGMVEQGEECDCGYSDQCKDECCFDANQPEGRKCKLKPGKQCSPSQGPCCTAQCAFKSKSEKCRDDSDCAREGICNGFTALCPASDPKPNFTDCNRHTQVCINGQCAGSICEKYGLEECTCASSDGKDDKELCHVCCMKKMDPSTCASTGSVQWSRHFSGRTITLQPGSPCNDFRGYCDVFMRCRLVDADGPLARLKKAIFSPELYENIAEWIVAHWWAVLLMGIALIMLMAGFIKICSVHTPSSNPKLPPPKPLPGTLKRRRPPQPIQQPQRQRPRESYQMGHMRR
# PLCg1 inh = PLC-gamma1 (human) inhibition, primary screen; P19174; purified PLC-gamma1, fluorogenic substrate, fluorescence; AID 720700; 370,000 tested, 0.84% active; inhibition, % at 12.2 µM; in the data active = inhibition above about 9.5%
# PLCb3 inh = inhibitors of human phospholipase C beta3 | inhibition, % at 12.2 µM | Q01970 | Purified PLC-beta3, fluorogenic substrate, fluorescence | AID 720704 | 370,000 tested, 0.18% active; in the data active = inhibition above about 11%;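 note: 0% = median of compound wells on plate and 100% = full blocker control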
# ADAM17 inh = inhibitors of human ADAM17; recombinant ADAM17, EDANS/DABCYL FRET peptide cleavage; inhibition, % at 6.95 µM; 370,000 tested, 0.83% active; AID 720648;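 active = inhibition above the mean of compounds lying between control limits plus 3 SD, set per campaign, cut at about 8.5% in these data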;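 note: 0% = DMSO-only wells as the low control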
# KLK7 zymogen act = activates the human kallikrein-7 zymogen; P49862; purified proKLK7, EDANS-DABCYL substrate fluorescence; 100% is mature enzyme control, 0% vehicle; activation, % at 7 µM; 370,000 tested, 0.9% active; AID 652039;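 active = activation above the mean of all tested compounds plus 3 SD, computed per campaign excluding outliers beyond control limits, cut at about 13% in these data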
# ADAM10 confirm = human ADAM10 inhibition, confirmation | shares compounds with ADAM10 inh | ADAM10 QFRET peptide cleavage, EDANS fluorescence | inhibition, % at 6.95 µM | 2,100 tested, 1% active;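 active = inhibition above about 20% chosen separately for each screening run, limit read from the data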;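 note: 0% = DMSO wells and 100% = marimastat wells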
# ADAM17 ctr = ADAM17 inhibition, counter-screen for ADAM10 exosite hits; shares compounds with ADAM10 inh; ADAM17 QFRET peptide cleavage, EDANS fluorescence; inhibition, % at 6.95 µM; 2,100 tested, 0.5% active; AID 743214;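 active = mean triplicate inhibition above the solvent-only control wells' mean plus 3 SD, cut at about 12% in these data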;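 note: 0% = DMSO wells and 100% = marimastat wells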
# * marks the source's active call; other numbers are inactive results; . = no result given. The list is not random: actives were taken first. Their share in the collection is about 2.9%.
SMILES,ADAM10 inh,PLCg1 inh,PLCb3 inh,ADAM17 inh,KLK7 zymogen act,ADAM10 confirm,ADAM17 ctr
O=C(c1ccccc1O)N1N=C(C(F)(F)F)CC1(O)c1ccc([N+](=O)[O-])cc1 (stereo not given),27*,7,-2,6,0,1,0
O=S1(=O)c2ccc(N3CCCC3)cc2Oc2ccccc2CN1Cc1cn(Cc2ccc(C(F)(F)F)cc2)nn1,-8,-2,-2,-6,0,.,.
Cc1cccc(C)c1-c1ccc(CN2C(CC(C)C)C(=O)N(Cc3cn(CCO)nn3)CCS2(=O)=O)cc1 (stereo not given),22*,-1,2,8,0,11,3
Cc1cc(C)c(O)c(-c2cc(C(=O)Nc3ccc(S(=O)(=O)N4CCOCC4)cc3)[nH]n2)c1,21*,2,-2,8,0,6,2
COc1ccc(C2Nc3ccccc3C(=O)N2Cc2ccco2)cc1COc1ccccc1C (stereo not given),-260,-138,-210,-86,.,.,.
CC(=O)Nc1ccc(C(=O)Nc2ccc(S(=O)(=O)N3CCCC3)cc2)cc1,4,-1,-1,-2,0,.,.
COc1ccc(CN(C2CCCCC2C)S(=O)(=O)c2ccc(S(=O)(=O)N(C)C)cc2)cc1OC (stereo not given),22*,2,1,5,0,8,2
O=C(Nc1ccc(Cl)c([N+](=O)[O-])c1)C(Sc1ccccc1)c1ccccc1 (stereo not given),26*,5,6,11*,0,8,3
COc1ccc(N2C(=O)N3[C@H](c4ccc(Br)cc4)[C@@H]4C(=O)N(C(C)(C)C)C(=O)[C@@H]4[C@]3(Cc3ccccc3)C2=O)cc1,24*,3,4,7,0,4,1
O=C(Nc1ccc(N2CCCC2)cc1)c1ccc(Cl)cc1Cl,20*,-2,2,5,0,9,5
COc1ccc(CSc2nc3ccccc3[nH]2)cc1,9,2,3,0,0,.,.
Cc1ccc(C2(c3ccc(C)cc3)CC2C(=O)Nc2ccc([N+](=O)[O-])cc2O)cc1 (stereo not given),42*,9,12*,19*,0,11,4
O=C(Nc1ccc(N2CCCC2)cc1)c1ccc(Br)cc1,25*,-8,-10,-7,-1,1,1
Cc1nc(S(=O)(=O)Nc2ccccc2C(=O)NCC2CC2)cn1C,-73,-19,-21,-35,-3,.,.
OCCN1CCCC12CCC(c1ccccc1)CC2 (stereo not given),0,2,4,0,0,.,.
C=CCn1c(C)cc(C(=O)COC(=O)C2CC(=O)N(Cc3ccccc3)C2)c1C (stereo not given),78*,0,1,-2,0,0,0
O=C(NCc1ccc(F)cc1)c1cnc(-c2ccccn2)nc1C(F)(F)F,66*,1,1,-5,0,2,0
Cc1nc2cc(NC(=O)c3ccc(Cl)cc3)ccc2n1C,23*,7,0,0,0,1,0
CC(C)NC(=O)NC(=O)COC(=O)C1(C)CC1(Cl)Cl (stereo not given),11,0,5,1,-1,.,.
CC(=O)c1cccc(CN2CCC(n3nccc3NC(=O)c3ccc4c(c3)OCO4)CC2)c1,-5,2,-4,-3,0,.,.
CCn1nc(C)c(C(=O)Nc2cc(Oc3cc(C)cc(C)c3)cc([N+](=O)[O-])c2)c1C,21*,1,-3,5,0,6,2
CC(C)CN1C(=O)[C@@]2(CC(=O)N(C)C2c2ccccc2)c2cc(-n3cc(CN(C)C)nn3)ccc21 (stereo not given in full),-13,-2,-5,0,0,.,.
COc1cc(NC(=O)C2CCN(S(=O)(=O)c3cccc4nonc34)CC2)cc(OC)c1,23*,6,2,3,0,-1,0
CCOC(=O)c1c(N)sc(C(O)(C(F)(F)F)C(F)(F)F)c1-c1ccc(F)cc1,24*,0,-4,11*,0,6,2
O=C1c2ccccc2/C(=C\c2ccc(Br)nc2)N1c1ccccc1,-19,-19,-28,-5,0,.,.

# Screening results from PubChem BioAssay.
